# Source: the supplement of paper PMC10849652
# The full data set covers some 8,800 targets. This sample favours those with a hit. About 0.5% of all pairs of compound and target were hits.
# Key:
# Test in all cases: log2 fold change, soluble protein after heating vs DMSO (PISA); higher = thermal stabilisation; K562 lysate, 10 uM; active = over 0.2 and 3.5 SD of the protein, either way, in both replicates (recomputed)
# [1] = compound: C1=CC=C(C=C1)[C@H](COC2=CC3=C(C=C2)NC(=O)N3)NC(=O)C4=CC=CN(C4=O)CC5=CC(=C(C=C5)F)F
# Summary of the method: (§1)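 Quantification was by TMTpro 16plex LC-MS/MS with equalised channel sums, applied to the supernatant after 21,000xg for 90 min. Samples were crude K562 extract at 1 mg/mL protein in PBS pH 7.4 with 1 mM MgCl2, treated with 10 μM compound for 30 min, heated for 3 min across 48°C-58°C, pooled and brought to 0.5% NP-40 at 4°C. Values are log-two fold changes in thermal stability relative to solvent controls, from duplicates.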
# [2] = compound: CC1=C(SC2=C1C(=N[C@H](C3=NN=C(N32)C)CC(=O)N)C4=CC=C(C=C4)Cl)C
# Summary of the method: as §1
# [3] = compound: Cc1sc2c(c1C)C(c1ccc(Cl)cc1)=N[C@@H](CC(=O)OC(C)(C)C)c1nnc(C)n1-2
# Summary of the method: as §1
# [4] = compound: c1ccc([C@@H]2C[C@H]2NC2CCNCC2)cc1
# Summary of the method: as §1
# [5] = compound: CC1=C2C(=CC=C1)N=C(N(C2=O)C3=CC=CC=C3C)CN4C=NC5=C(N=CN=C54)N
# Summary of the method: as §1
# Chain of UniProt O00471 (O00471 whole entry, looked up): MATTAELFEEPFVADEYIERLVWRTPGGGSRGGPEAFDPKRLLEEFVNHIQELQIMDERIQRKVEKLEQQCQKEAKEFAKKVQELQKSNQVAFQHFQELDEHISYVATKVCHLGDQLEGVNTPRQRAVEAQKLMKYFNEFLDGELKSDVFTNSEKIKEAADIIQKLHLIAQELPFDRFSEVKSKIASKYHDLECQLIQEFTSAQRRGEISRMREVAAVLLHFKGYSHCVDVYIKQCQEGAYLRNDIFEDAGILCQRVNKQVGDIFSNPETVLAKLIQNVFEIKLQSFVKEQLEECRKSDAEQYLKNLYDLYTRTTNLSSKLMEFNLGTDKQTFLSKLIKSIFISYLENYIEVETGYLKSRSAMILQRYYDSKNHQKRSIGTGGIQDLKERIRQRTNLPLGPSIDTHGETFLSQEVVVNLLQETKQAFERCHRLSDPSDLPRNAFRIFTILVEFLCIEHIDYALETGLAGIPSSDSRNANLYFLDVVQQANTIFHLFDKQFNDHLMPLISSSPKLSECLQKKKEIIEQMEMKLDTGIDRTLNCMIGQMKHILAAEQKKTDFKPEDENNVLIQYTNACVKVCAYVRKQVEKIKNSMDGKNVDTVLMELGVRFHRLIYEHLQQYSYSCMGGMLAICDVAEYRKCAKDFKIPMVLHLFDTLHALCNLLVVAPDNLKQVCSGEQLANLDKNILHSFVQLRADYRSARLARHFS
# Chain of UniProt Q9P0K8 (Q9P0K8 whole entry, looked up): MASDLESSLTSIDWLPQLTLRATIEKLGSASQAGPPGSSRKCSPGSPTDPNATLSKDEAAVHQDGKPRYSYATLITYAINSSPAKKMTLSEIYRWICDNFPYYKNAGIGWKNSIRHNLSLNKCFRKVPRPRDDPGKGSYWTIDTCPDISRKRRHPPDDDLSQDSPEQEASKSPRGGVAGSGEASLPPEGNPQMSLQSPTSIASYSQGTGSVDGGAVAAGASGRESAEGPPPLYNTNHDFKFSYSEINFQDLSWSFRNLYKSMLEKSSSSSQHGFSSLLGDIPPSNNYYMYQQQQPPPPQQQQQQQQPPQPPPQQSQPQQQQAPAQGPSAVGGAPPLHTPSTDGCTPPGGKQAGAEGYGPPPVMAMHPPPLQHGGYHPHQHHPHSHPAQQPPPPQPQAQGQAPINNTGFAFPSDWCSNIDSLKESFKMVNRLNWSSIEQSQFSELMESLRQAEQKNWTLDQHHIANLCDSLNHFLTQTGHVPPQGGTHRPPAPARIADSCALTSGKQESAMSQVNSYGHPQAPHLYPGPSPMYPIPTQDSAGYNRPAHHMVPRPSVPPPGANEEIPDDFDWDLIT
# Chain of UniProt Q9H6S3 (Q9H6S3 whole entry, looked up): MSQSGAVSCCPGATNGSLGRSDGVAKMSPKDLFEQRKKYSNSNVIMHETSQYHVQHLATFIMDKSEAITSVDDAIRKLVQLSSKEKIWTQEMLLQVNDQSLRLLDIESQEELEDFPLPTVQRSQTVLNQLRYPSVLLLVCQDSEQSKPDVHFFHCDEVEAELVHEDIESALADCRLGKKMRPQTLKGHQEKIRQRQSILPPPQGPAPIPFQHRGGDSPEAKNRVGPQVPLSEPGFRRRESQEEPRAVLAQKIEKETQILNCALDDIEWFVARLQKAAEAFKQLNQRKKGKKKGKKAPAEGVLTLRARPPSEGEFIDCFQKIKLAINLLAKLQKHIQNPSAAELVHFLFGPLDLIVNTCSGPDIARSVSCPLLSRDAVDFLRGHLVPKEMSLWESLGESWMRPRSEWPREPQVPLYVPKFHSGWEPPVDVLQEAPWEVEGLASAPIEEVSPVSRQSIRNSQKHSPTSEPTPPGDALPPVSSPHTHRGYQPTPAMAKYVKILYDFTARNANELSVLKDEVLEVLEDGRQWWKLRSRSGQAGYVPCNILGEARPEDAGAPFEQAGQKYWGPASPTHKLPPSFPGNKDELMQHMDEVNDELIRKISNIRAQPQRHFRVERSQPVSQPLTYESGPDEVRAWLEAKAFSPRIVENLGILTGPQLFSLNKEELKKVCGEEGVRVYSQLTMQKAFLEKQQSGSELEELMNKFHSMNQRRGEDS
# Chain of UniProt Q9HCG7 (Q9HCG7 whole entry, looked up): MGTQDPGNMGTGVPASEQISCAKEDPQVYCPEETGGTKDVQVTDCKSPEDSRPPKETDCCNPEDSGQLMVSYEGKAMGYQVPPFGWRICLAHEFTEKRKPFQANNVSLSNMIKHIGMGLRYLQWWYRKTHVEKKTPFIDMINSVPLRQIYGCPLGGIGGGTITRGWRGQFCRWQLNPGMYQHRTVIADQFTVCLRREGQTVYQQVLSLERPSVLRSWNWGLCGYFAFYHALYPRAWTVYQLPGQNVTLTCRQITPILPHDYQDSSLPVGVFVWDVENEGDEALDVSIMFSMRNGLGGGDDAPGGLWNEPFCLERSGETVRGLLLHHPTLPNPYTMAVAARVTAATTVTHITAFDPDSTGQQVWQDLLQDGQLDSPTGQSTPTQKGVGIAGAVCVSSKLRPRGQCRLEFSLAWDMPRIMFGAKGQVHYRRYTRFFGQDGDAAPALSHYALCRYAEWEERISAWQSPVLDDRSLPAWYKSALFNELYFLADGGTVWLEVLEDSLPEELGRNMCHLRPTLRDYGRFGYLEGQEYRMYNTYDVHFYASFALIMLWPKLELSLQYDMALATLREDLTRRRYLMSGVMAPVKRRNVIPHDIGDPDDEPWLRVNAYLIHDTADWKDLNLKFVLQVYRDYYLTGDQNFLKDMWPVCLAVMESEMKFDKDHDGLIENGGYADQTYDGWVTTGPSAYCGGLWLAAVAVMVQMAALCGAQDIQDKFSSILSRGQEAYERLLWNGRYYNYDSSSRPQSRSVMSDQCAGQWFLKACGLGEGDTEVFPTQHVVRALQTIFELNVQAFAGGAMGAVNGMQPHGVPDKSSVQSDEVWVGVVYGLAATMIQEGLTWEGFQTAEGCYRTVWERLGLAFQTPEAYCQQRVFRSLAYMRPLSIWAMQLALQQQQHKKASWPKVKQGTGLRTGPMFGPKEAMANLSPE
# Chain of UniProt P02774 (P02774 whole entry, looked up): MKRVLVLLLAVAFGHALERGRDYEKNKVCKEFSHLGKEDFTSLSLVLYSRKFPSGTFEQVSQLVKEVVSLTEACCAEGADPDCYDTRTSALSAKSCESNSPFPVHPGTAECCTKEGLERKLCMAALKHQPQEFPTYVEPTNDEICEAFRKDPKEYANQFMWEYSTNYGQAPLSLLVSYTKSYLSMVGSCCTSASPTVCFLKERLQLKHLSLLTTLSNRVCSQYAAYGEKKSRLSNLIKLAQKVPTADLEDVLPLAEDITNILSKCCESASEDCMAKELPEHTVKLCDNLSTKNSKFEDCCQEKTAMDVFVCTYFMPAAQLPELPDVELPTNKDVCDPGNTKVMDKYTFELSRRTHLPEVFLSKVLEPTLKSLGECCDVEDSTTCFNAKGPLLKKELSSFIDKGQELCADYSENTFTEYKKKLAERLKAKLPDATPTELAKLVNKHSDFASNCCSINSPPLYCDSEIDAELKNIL
# Chain of UniProt P58012 (P58012 whole entry, looked up): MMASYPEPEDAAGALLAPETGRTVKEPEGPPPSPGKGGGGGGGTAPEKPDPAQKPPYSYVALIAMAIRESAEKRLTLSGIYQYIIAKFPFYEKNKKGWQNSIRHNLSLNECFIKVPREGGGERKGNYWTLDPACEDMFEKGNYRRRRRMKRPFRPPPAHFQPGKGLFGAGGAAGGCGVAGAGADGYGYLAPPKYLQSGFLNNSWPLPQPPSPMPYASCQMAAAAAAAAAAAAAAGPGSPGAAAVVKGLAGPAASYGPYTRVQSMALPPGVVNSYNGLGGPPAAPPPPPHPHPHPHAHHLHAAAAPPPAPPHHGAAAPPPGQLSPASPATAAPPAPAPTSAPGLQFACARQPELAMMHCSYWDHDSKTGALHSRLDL
# Chain of UniProt Q96PZ2 (Q96PZ2 whole entry, looked up): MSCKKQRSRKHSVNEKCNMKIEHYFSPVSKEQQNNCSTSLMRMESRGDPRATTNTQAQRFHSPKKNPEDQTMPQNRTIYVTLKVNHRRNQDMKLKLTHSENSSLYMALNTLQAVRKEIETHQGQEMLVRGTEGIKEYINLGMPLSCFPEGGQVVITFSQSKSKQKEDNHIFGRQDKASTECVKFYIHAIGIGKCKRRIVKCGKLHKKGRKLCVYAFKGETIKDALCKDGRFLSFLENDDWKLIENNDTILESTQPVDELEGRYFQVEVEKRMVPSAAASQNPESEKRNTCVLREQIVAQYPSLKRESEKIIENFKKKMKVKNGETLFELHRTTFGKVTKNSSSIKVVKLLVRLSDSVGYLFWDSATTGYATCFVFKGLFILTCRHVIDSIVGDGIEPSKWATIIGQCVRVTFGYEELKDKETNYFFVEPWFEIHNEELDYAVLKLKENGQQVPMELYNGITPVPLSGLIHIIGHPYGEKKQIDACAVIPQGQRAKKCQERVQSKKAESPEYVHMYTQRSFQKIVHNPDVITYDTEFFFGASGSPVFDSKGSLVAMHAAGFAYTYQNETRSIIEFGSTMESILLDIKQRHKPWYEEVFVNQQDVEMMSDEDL
# Chain of UniProt Q9Y6B2 (Q9Y6B2 whole entry, looked up): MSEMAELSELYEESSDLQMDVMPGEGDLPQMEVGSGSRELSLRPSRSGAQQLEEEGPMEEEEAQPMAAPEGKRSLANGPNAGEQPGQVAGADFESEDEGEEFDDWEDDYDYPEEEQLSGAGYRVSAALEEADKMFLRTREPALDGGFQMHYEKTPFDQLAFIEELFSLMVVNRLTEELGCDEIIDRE
Target,log2 fold change [1],log2 fold change [2],log2 fold change [3],log2 fold change [4],log2 fold change [5]
FOXJ2 (UniProt Q9P0K8),0.022 (inactive),0.06 (inactive),0.015 (inactive),0.039 (inactive),
FAM111A (UniProt Q96PZ2),,,-0.097 (inactive),,-0.008 (inactive)
EXOC5 (UniProt O00471),-0.065 (inactive),-0.002 (inactive),-0.023 (inactive),0.035 (inactive),0.068 (inactive)
EVI5L isoform 2 (UniProt Q96CN4),,,,0.036 (inactive),
GC isoform 3 (UniProt P02774),,,-0.138 (inactive),0.107 (inactive),0.007 (inactive)
FAT1 (UniProt Q14517),,,,-0.092 (inactive),
EID1 (UniProt Q9Y6B2),,,0.024 (inactive),-0.022 (inactive),
GBA2 (UniProt Q9HCG7),0.046 (inactive),0.062 (inactive),-0.094 (inactive),-0.057 (inactive),
EPB41 isoform 4 (UniProt P11171),,,,0.106 (inactive),
EPN2 (UniProt I3L356),0.12 (inactive),-0.062 (inactive),,-0.235 (inactive),
FOXL2 (UniProt P58012),0.135 (inactive),0.129 (inactive),0.166 (inactive),,
EPS8L2 (UniProt Q9H6S3),0.124 (inactive),-0.09 (inactive),0.008 (inactive),0.037 (inactive),
